Test results as given in PubChem BioAssay (NCATS).
Values joined by “and” are separate entries in the source; they are usually repeats but may differ in a detail not shown here. Identical values can stand only once. Records with an inconclusive call do not appear. Active and inactive are the calls of the source. Calls come from the whole dose curve; as a rule, active = well fitted curve in the direction sought with a large enough effect; inconclusive = small, poorly fitted or top-dose-only effect, or another doubt; inactive = no such curve, though single readings can be large; an effect the other way counts as inactive or inconclusive.

Experiments:
MKL-2 = experiment: qHTS assay to identify novel small-molecules to repurpose for Merkel cell carcinoma treatment (AID 1296009); conditions: MCC and control cell lines, CellTiter-Glo viability, 72 h; series mostly up to 46 µM; note: nearly all actives have a fitted effect of over 60% in size
Outline: (§1)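 Dose-response viability screen; 72 hr exposure at 37 degree celsius; CellTiter-Glo added, 10 min room temperature, luminescence read; RLUs scaled between no-cell and DMSO wells.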

NIH3T3 = experiment: as above; conditions: MCC and control cell lines, CellTiter-Glo viability, 72 h; at 44.8 µM (top of the series) unless noted
Outline: as §1

UISO = experiment: as above; conditions: MCC and control cell lines, CellTiter-Glo viability, 72 h; series mostly up to 46 µM
Outline: as §1

WaGa = experiment: as above; conditions: MCC and control cell lines, CellTiter-Glo viability, 72 h; series mostly up to 46 µM
Outline: as §1

C33A = experiment: Primary qHTS to identify gynecologic anti-cancer compounds using libraries of approved drugs and bioactive compounds (AID 1345084); conditions: Gynecologic cancer cell panel viability, ATPlite luminescence, 48 h; series mostly up to 57.5 µM; note: nearly all actives have a fitted effect of over 55% in size
Outline: (§2)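 48 h compound exposure at 37 C, 5% CO2; five-point qHTS. ATPlite luminescence readout of cell ATP.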

CAOV3 = experiment: as above; conditions: Gynecologic cancer cell panel viability, ATPlite luminescence, 48 h; series mostly up to 57.5 µM
Outline: as §2

CASKI = experiment: as above; conditions: Gynecologic cancer cell panel viability, ATPlite luminescence, 48 h; series mostly up to 57.5 µM
Outline: as §2

Es-2 = experiment: as above; conditions: Gynecologic cancer cell panel viability, ATPlite luminescence, 48 h; series mostly up to 57.5 µM
Outline: as §2

HeLa = experiment: as above; conditions: Gynecologic cancer cell panel viability, ATPlite luminescence, 48 h; series mostly up to 57.5 µM
Outline: as §2

Hek293T = experiment: as above; conditions: Gynecologic cancer cell panel viability, ATPlite luminescence, 48 h, control line for the selectivity index; series mostly up to 57.5 µM
Outline: as §2

JEG-3 = experiment: as above; conditions: Gynecologic cancer cell panel viability, ATPlite luminescence, 48 h; series mostly up to 57.5 µM
Outline: as §2

OV90 = experiment: as above; conditions: Gynecologic cancer cell panel viability, ATPlite luminescence, 48 h; series mostly up to 57.5 µM
Outline: as §2

PA-1 = experiment: as above; conditions: Gynecologic cancer cell panel viability, ATPlite luminescence, 48 h; series mostly up to 57.5 µM
Outline: as §2

SKOV3 = experiment: as above; conditions: Gynecologic cancer cell panel viability, ATPlite luminescence, 48 h; series mostly up to 57.5 µM
Outline: as §2

Tov-21-G = experiment: as above; conditions: Gynecologic cancer cell panel viability, ATPlite luminescence, 48 h; series mostly up to 57.5 µM
Outline: as §2

Tov112D = experiment: as above; conditions: Gynecologic cancer cell panel viability, ATPlite luminescence, 48 h; series mostly up to 57.5 µM
Outline: as §2

[1] = Drug repurposing screens with cells derived from glioblastoma tumor samples (AID 1345199); conditions: GBM patient neurospheres viability, ATP luminescence, 48 h; note: nearly all actives have a fitted effect of over 40% in size
Outline: (§3)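 Primary testing used CD133+ neurospheres from four GBM patients, seven concentrations, 48 h exposure and ATP-based viability; confirmation added three slower-growing patient lines.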

astro = experiment: as above; conditions: viability, ATP luminescence, 48 h; series mostly up to 45.9 µM
Outline: as §3

[2] = at 45.9 µM (top of the series), tumour line B
[3] = at 45.9 µM (top of the series), tumour line D
[4] = at 46 µM (top of the series), tumour line A
[5] = at 46.1 µM (top of the series), tumour line C
[6] = at 20 µM (top of the series), tumour line C
[7] = at 21.2 µM (top of the series), tumour line B
[8] = at 21.2 µM (top of the series), tumour line D
[9] = at 21.3 µM (top of the series), tumour line A
% is set by controls: 0 for no effect and ±100 for the full control effect.

C[C@]12CCC(=O)C=C1CC[C@H]1[C@@H]3CC[C@](O)(C(=O)CO)[C@@]3(C)C[C@H](O)[C@@]12F
inactive: Potency (MKL-2) | outcome (NIH3T3) | Potency (UISO) | Potency (WaGa) | Potency (C33A) | Potency (CAOV3) | Potency (CASKI) | Potency (Es-2) | Potency (HeLa) | Potency (Hek293T) | Potency (JEG-3) | Potency (OV90) | Potency (PA-1) | Potency (SKOV3) | Potency (Tov-21-G) | Potency (Tov112D) | activity, negative = cell killing [1, 2] -5.55% and -2.43% | activity, negative = cell killing [1, 3] -21.3% and -14.3% | activity, negative = cell killing [1, 4] -18.5% and -26.2% | activity, negative = cell killing [1, 5] -25.3% and 1.15% | Potency (astro)

CC(C)(CO)[C@@H](O)C(=O)NCCCO
inactive: Potency (MKL-2) | outcome (NIH3T3) | Potency (UISO) | Potency (WaGa) | Potency (C33A) | Potency (CAOV3) | Potency (CASKI) | Potency (Es-2) | Potency (HeLa) | Potency (Hek293T) | Potency (JEG-3) | Potency (OV90) | Potency (PA-1) | Potency (SKOV3) | Potency (Tov-21-G) | Potency (Tov112D) | activity, negative = cell killing [1, 2] -12% | activity, negative = cell killing [1, 3] -24.7% | activity, negative = cell killing [1, 5] -3.06% | Potency (astro)

CC[C@@H](CO)NCCN[C@@H](CC)CO
inactive: Potency (MKL-2) | outcome (NIH3T3) | Potency (UISO) | Potency (WaGa) | Potency (C33A) | Potency (CAOV3) | Potency (CASKI) | Potency (Es-2) | Potency (HeLa) | Potency (Hek293T) | Potency (JEG-3) | Potency (OV90) | Potency (PA-1) | Potency (SKOV3) | Potency (Tov-21-G) | Potency (Tov112D) | activity, negative = cell killing [1, 6] 12.9% | activity, negative = cell killing [1, 7] 2% | activity, negative = cell killing [1, 8] -7.59% | activity, negative = cell killing [1, 9] -22% | Potency (astro)

Nc1nc2ncc(CNc3ccc(C(=O)N[C@@H](CCC(=O)O)C(=O)O)cc3)nc2c(=O)[nH]1
inactive: Potency (MKL-2) | Potency (UISO) | Potency (WaGa) | Potency (C33A) | Potency (CAOV3) | Potency (CASKI) | Potency (Es-2) | Potency (HeLa) | Potency (Hek293T) | Potency (JEG-3) | Potency (OV90) | Potency (PA-1) | Potency (SKOV3) | Potency (Tov-21-G) | Potency (Tov112D) | activity, negative = cell killing [1, 2] -3.4% | activity, negative = cell killing [1, 3] 4.54% | activity, negative = cell killing [1, 4] -10.5% | activity, negative = cell killing [1, 5] -9.36% | Potency (astro)

NC(CO)(CO)CO
inactive: Potency (MKL-2) | Potency (UISO) | Potency (WaGa) | Potency (C33A) | Potency (CAOV3) | Potency (CASKI) | Potency (Es-2) | Potency (HeLa) | Potency (Hek293T) | Potency (JEG-3) | Potency (OV90) | Potency (PA-1) | Potency (SKOV3) | Potency (Tov-21-G) | Potency (Tov112D) | activity, negative = cell killing [1, 2] -1.58% | activity, negative = cell killing [1, 3] 6.44% | activity, negative = cell killing [1, 4] -13.6% | activity, negative = cell killing [1, 5] 0.171% | Potency (astro)

CC1(C)O[C@@H]2[C@@H](CO[C@@]3(COS(N)(=O)=O)OC(C)(C)O[C@@H]23)O1
inactive: Potency (MKL-2) | Potency (UISO) | Potency (WaGa) | Potency (C33A) | Potency (CAOV3) | Potency (CASKI) | Potency (Es-2) | Potency (HeLa) | Potency (Hek293T) | Potency (JEG-3) | Potency (OV90) | Potency (PA-1) | Potency (SKOV3) | Potency (Tov-21-G) | Potency (Tov112D) | activity, negative = cell killing [1, 2] 2.05% | activity, negative = cell killing [1, 3] -22.3% | activity, negative = cell killing [1, 4] -14.9% | activity, negative = cell killing [1, 5] -2.36% | Potency (astro)

CCOc1ccc(NC(=O)CC(C)O)cc1 (stereo not given)
inactive: Potency (MKL-2) | Potency (UISO) | Potency (WaGa) | Potency (C33A) | Potency (CAOV3) | Potency (CASKI) | Potency (Es-2) | Potency (HeLa) | Potency (Hek293T) | Potency (JEG-3) | Potency (OV90) | Potency (PA-1) | Potency (SKOV3) | Potency (Tov-21-G) | Potency (Tov112D) | activity, negative = cell killing [1, 2] -5.84% | activity, negative = cell killing [1, 3] -16.9% | activity, negative = cell killing [1, 4] -20.2% | activity, negative = cell killing [1, 5] -0.587%

COC(=O)CCc1ccc(OCC(O)CNC(C)C)cc1 (stereo not given)
inactive: Potency (MKL-2) | Potency (UISO) | Potency (WaGa) | Potency (C33A) | Potency (CAOV3) | Potency (CASKI) | Potency (Es-2) | Potency (HeLa) | Potency (Hek293T) | Potency (JEG-3) | Potency (OV90) | Potency (PA-1) | Potency (SKOV3) | Potency (Tov-21-G) | Potency (Tov112D) | activity, negative = cell killing [1, 2] -6.72% | activity, negative = cell killing [1, 3] -12.4% | activity, negative = cell killing [1, 5] -12.3% | Potency (astro)

CN=C(NC#N)Nc1ccc(C2=NNC(=O)CC2C)cc1 (stereo not given)
inactive: Potency (MKL-2) | Potency (UISO) | Potency (WaGa) | Potency (C33A) | Potency (CAOV3) | Potency (CASKI) | Potency (Es-2) | Potency (HeLa) | Potency (Hek293T) | Potency (JEG-3) | Potency (OV90) | Potency (PA-1) | Potency (SKOV3) | Potency (Tov-21-G) | Potency (Tov112D) | activity, negative = cell killing [1, 2] -9.56% | activity, negative = cell killing [1, 3] 17.5% | activity, negative = cell killing [1, 4] -26.1% | activity, negative = cell killing [1, 5] -22.3% | Potency (astro)

CCn1cc(C(=O)O)c(=O)c2cnc(N3CCCC3)nc21
inactive: activity change, negative = cytotoxicity (MKL-2) 14.9% [at 9.22 µM] | activity change, negative = cytotoxicity (UISO) 12.1% [at 9.22 µM] | activity change, negative = cytotoxicity (WaGa) 0.34% [at 9.22 µM] | activity change, negative = cytotoxicity (C33A) -2.2% [at 11.6 µM] | activity change, negative = cytotoxicity (CAOV3) -1.93% [at 11.6 µM] | activity change, negative = cytotoxicity (CASKI) 15.2% [at 11.6 µM] | activity change, negative = cytotoxicity (Es-2) 0.873% [at 11.6 µM] | activity change, negative = cytotoxicity (HeLa) -17.6% [at 11.6 µM] | activity change, negative = cytotoxicity (Hek293T) 1.62% [at 11.6 µM] | activity change, negative = cytotoxicity (JEG-3) -0.757% [at 11.6 µM] | activity change, negative = cytotoxicity (OV90) -1.88% [at 11.6 µM] | activity change, negative = cytotoxicity (PA-1) 3.4% [at 11.6 µM] | activity change, negative = cytotoxicity (SKOV3) 27% [at 11.6 µM] | activity change, negative = cytotoxicity (Tov-21-G) 5.91% [at 11.6 µM] | activity change, negative = cytotoxicity (Tov112D) 5.36% [at 11.6 µM] | activity, negative = cell killing [1, 6] -8.14% | activity, negative = cell killing [1, 7] -5.2% | activity, negative = cell killing [1, 8] -3.67% | activity, negative = cell killing [1, 9] -24.5% | Potency (astro)
